For 63 compounds, Potency and activity change, negative = inhibition results are on record in PubChem BioAssay AID1671190 (National Center for Advancing Translational Sciences (NCATS), 2021).

Screen size: about 580,000 compounds; about 6,100 (1.1%) were called active. About 15% were inconclusive and are not listed. Calls come from the whole dose curve; as a rule, active = well fitted inhibition curve with a large enough effect; inconclusive = small, poorly fitted or top-dose-only effect, or another doubt; inactive = no such curve, though single readings can be large or run the other way. What follows is part of a selection rich in actives, with near analogues and random picks from the rest. A call without a number means that no potency is given here.
Potency is the fitted concentration of half-maximal effect.

Chain of Polyunsaturated fatty acid lipoxygenase ALOX12 (Homo sapiens) (P18054 whole entry, looked up): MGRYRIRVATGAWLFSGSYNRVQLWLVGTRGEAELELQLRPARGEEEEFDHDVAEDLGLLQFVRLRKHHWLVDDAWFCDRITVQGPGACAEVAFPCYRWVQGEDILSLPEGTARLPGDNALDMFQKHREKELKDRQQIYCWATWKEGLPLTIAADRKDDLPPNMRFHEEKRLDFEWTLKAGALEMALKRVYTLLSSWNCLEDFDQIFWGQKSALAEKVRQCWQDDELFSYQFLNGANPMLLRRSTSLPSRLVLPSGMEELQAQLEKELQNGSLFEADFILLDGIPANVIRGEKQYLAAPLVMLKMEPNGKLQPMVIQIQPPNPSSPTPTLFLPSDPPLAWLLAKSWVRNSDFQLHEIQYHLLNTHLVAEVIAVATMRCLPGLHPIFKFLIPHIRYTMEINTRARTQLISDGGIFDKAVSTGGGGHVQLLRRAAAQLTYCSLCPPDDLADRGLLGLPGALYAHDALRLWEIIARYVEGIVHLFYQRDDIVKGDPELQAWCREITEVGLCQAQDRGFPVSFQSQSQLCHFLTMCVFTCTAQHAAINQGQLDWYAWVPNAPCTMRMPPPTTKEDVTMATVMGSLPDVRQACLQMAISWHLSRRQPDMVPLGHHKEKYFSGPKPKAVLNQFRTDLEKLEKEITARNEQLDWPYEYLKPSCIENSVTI

In this assay the target is Polyunsaturated fatty acid lipoxygenase ALOX12 (Homo sapiens) (UniProt P18054). Description: Primary qHTS assay for inhibitors of human arachidonate 12S-lipoxygenase (ALOX12): Round 2. To be noted: purified 12hLO, xylenol orange hydroperoxide absorbance; series mostly up to 108 µM. In a few lines:
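Purified human 12hLO at 150 nM in 25 mM Hepes, 0.01% Triton X-100, pH 7.0, preincubated 15 min at room temperature with compound. Reaction started with 40 uM arachidonic acid, 30 min at room temperature. Hydroperoxide measured by Fe-xylenol orange, 573/405 nm absorbance ratio.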
A general note: Quantitative high-throughput screening tests each substance at several concentrations.
On to `CCc1cccc(NC(=O)Nc2cn(CC(C)C)c(=O)c3ccccc23)c1`, for which the Potency entry was “inactive”.

On to `CCOc1ccc(C(=O)N2CCC(c3n[nH]c(=O)n3-c3ccccc3)CC2)cc1OCC`, for which the Potency entry was “inactive”. As for `Cc1ccc(C)c(NC(=S)NNC(=S)Nc2ccc(C(C)C)cc2)c1`, the Potency was 35.5 µM (active).

Consider `Cc1ccc(C(=O)Nc2cc3c(cc2N2CCCC2)n(C)c(=O)c(=O)n3C)cc1`, for which the Potency result was “inactive”. Same read-out and setting: the entry for `Cc1ncc(-c2ccc(S(=O)(=O)Nc3ccc(F)c(F)c3)cc2)o1` is “inactive”; for `Cn1cc(C(=O)N2CCC(C(N)=O)CC2)c2ccccc21` it is “inactive”; for `Cc1ccc(C)c(OCc2ccc(-c3nc(C#N)c(NC(C)C)o3)o2)c1` it is “inactive”.

With `CCOC(=O)c1cccc(NC(=O)c2cc(S(=O)(=O)N3CCCC(C)C3)cn2C)c1` (stereo not drawn), the Potency result is “inactive”. Turning to `CCC(CC)C(=O)Nc1ccc(S(=O)(=O)Nc2nccs2)cc1`, the Potency entry is “inactive”.

With `O=C(NN=CC=Cc1ccccc1)C(O)C(O)C(=O)NN=CC=Cc1ccccc1` (stereo not drawn), the Potency entry is “inactive”. On the same count and under the same terms, to `CCOc1ccc(NC(=O)Nc2ccc(CN3CCOCC3)cc2)cc1` belongs “inactive”; to `O=C(CCNc1c(-c2ccc(F)cc2)nc2cnccn12)Nc1ccc2c(c1)OCO2`, “inactive”. The same measure, in the same setting: the figure for `N#CC1=C(N)OC2=C(C(=O)CCC2)C1c1ccc(-c2ccc(Cl)cc2Cl)o1` (stereo not drawn) is 28.2 µM (active).

For `CC[n+]1c(C)n(-c2ccccc2)c2ccc(NC(C)=O)cc21`, the Potency was 39.8 µM (active). Take `COc1cccc(-c2cn3c(n2)NCCC3)c1`: the Potency result is “inactive”. For `O=C(CCN1CCCCC1)Nc1ccc(F)c(F)c1`, the Potency result is “inactive”. Turning to `CCc1ccc(N2CC(O)=C(c3nc4ccccc4c(=O)[nH]3)C2=N)cc1`, the Potency result was “inactive”. Still for that read-out and setting: the entry for `CCNC(=O)C1CCCN1S(=O)(=O)c1ccc(Br)s1` (stereo not drawn) is “inactive”. Regarding `O=C(Nc1cccc(Br)c1)c1csc2c1CCCC2`, the Potency entry is “inactive”. On the same count and under the same terms, to `Cc1ccc(C(=O)c2ccccc2C(=O)OCc2ccccc2Cl)cc1` belongs “inactive”; to `CCCCc1c/c(=N\O)oc2cc3occ(C)c3cc12`, 17.8 µM (active).

As for `CC1CCCCN1C(=O)Cn1c(=O)oc2cc(S(=O)(=O)N3CCCCC3)ccc21` (stereo not drawn), the Potency result is “inactive”. Still for that read-out and setting: to `Cc1cc(C(F)(F)F)nn1Cc1nc2c3c4c(sc3ncn2n1)CCC4` belongs “inactive”; to `CC(C)c1cccc(NC(=O)Cc2n[nH]c(=O)c3ccccc23)c1`, “inactive”; to `Cc1cc2c(cn1)C(=O)c1ccccc1-2`, “inactive”. The same measure, in the same setting: to `CCc1nnc(NC(=O)COc2ccc3c(C)cc(=O)oc3c2)s1` belongs “inactive”; to `CN1C(=O)c2ccc(NC(=O)C(F)(F)C(F)(F)C(F)(F)F)cc2C1=O`, “inactive”; to `CCNC(=O)O[C@@H]1CO[C@H]2[C@@H]1OC[C@@H]2NC(=S)Nc1cccc2ccccc12`, 56.2 µM (active). With `COc1ccc(NC(C)=O)cc1NC(=O)c1nc(-c2ccccc2)oc1C`, the Potency entry was “inactive”.

`CN(C)CCNC(=O)CC1CCN(C(=O)c2nnc(C(=O)Nc3cccc(Cl)c3)s2)CC1`: the Potency result was “inactive”. On the same count and under the same terms, to `O=C(NNC(=S)NC1CC2CCC1C2)c1ccc(Cl)cc1` (stereo not drawn) belongs “inactive”; to `CCc1ccc(C(=O)Nc2ccc(Cl)cc2)cc1S(=O)(=O)N1CCOCC1`, “inactive”; to `Cc1ccc(C)c(/C=C/c2nc3ccccc3s2)c1`, “inactive”.

As for `CCOC(=O)c1nc2ccccc2nc1NCc1ccc(C)cc1`, the Potency entry was “inactive”. Still for that read-out and setting: the figure for `Cc1cnc(-c2ccncc2)n1CCN` is 3.55 µM (active). On the same count and under the same terms, to `Cc1ccc(NC(NC(=O)c2cccc(C)c2)C(Cl)(Cl)Cl)cc1` (stereo not drawn) belongs “inactive”.

Regarding `COC(=O)Nc1ncc(CN2CCCCC2)s1`, the Potency result was “inactive”. Same read-out and setting: the entry for `CCOc1ccc(C(=O)N2c3ccccc3NC(=O)C2CC(=O)Nc2cccc(C(F)(F)F)c2)cc1` (stereo not drawn) is “inactive”; for `COc1ccc(C(=O)N2CCC([C@@H]3CNC[C@H]3CO)CC2)cc1OC` it is “inactive”; for `CCCc1noc(-c2ccn3c(CNC(=O)c4ccc(N(C)C)cc4)nnc3c2)n1` it is 44.7 µM (active). With `CCc1ccc(N(Cc2cccs2)C(=O)c2ccccc2C)cc1`, the Potency result is “inactive”. Still for that read-out and setting: the figure for `O=S1(=O)CC(N2CCN(CCO)CC2)CN1Cc1cn(Cc2cccc(Cl)c2)nn1` (stereo not drawn) is 7.08 µM (active); for `Cn1cc(CN2CCn3c(nnc3[C@@H]3C[C@@H](O)CN3Cc3ccccc3)C2)c2ccccc21` it is “inactive”; for `O=C(COC(=O)CNC(=O)c1cccc(Cl)c1)Nc1ncc(C(F)(F)F)cc1Cl` it is “inactive”. Take `Cc1nn(-c2ccc(C(C)C)cc2)c(C)c1[C@@H]1C=C[C@@H](NC(=O)Nc2ccccc2)C1`: the activity change, negative = inhibition is 35% [at 176 µM] (inactive). For the compound `Cc1nc(NC2CCCCC2)sc1C(=O)Nc1ccccc1`, the Potency entry was “inactive”. As to `CC(C)(C)NC(=O)C(=O)NN=C1CCCCCCC1`, the Potency result was “inactive”. Regarding `CC(C)Oc1ccc(C(O)(CC[N+](C)(C)C)C2CCCCC2)cc1` (stereo not drawn), the Potency is 11.2 µM (active). On to `COc1ccc(NC(=O)[C@@H]2C[C@@H](c3cccc(C(F)(F)F)c3)N(Cc3cnn(C)c3)C2)cn1`, for which the Potency result is “inactive”. On to `O=[N+]([O-])/C=C/c1ccc(-c2ccccc2)o1`, for which the Potency was 22.4 µM (active).

In the case of `COC(=O)c1sc2ncccc2c1-n1c(C)ccc1C`, the Potency entry is “inactive”. The same measure, in the same setting: to `CC/C(=N/N=C(/CC)c1ccccc1)c1ccccc1` belongs “inactive”; to `COc1ccccc1CCNS(=O)(=O)c1ccc(N2C(=O)C(C)(C)CS2(=O)=O)cc1`, “inactive”; to `O=C(NCCn1c(-c2ccccc2)nc2ccccc21)NCc1ccccc1`, “inactive”.

With `COc1ccc(C2CC(=O)c3cnc4c(c3C2)c(=O)[nH]c(=O)n4CCC(C)C)cc1` (stereo not drawn), the Potency entry was “inactive”.

For `O=c1cc(-c2ccccc2)n2c(SCc3ccccc3)nnc2[nH]1`, the Potency result was “inactive”. `COc1ccccc1-c1nnc(SCC(N)=O)o1`: the Potency result was “inactive”.

For the compound `Cc1ccc(C)c(NC(=S)NNC=O)c1`, the Potency entry was “inactive”. With `CC1(C(=O)NS(=O)(=O)C2CC2)CCCN(C(=O)CSc2ccccc2)C1` (stereo not drawn), the Potency entry was “inactive”. With `Cc1cccc(-n2nc(-c3c(C)nc4scc(CC(=O)NCCC(C)C)n4c3=O)cc2C)c1C`, the Potency result was “inactive”.

Regarding `O=C(COc1ccc(F)cc1Cl)Nc1ncn[nH]1`, the Potency result is “inactive”. Turning to `CC(c1ccc(S(N)(=O)=O)cc1)N(C)C(=O)CCc1ncc(-c2ccc(Cl)cc2)o1` (stereo not drawn), the Potency entry is “inactive”. `CCCOc1cccc(-c2cc(C(=O)OC)c3ccccc3n2)c1`: the Potency entry is “inactive”.
